Screening data: PubChem BioAssay, several laboratories
A selection: hits, their analogues and other compounds. The true share with any hit is near 7.6%.
M1 ag: agonists of M1 muscarinic receptor. CHO-M1 cells, Fluo-4 calcium fluorescence, agonist mode; stronger effect = higher value. B-score at 10 µM. 64,000 compounds, 3% hits. AID 626;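 active = fluorescence rise, raw or as B-score row- and column-corrected plate score, outside the 99.7% band of its plate's samples, either direction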
M1 antag: M1 muscarinic receptor (rat) antagonism; P08482; CHO-M1 cells, Fluo-4 calcium, ACh EC80 antagonist mode; stronger effect = lower value; B-score at 10 µM; 64,000 compounds, 3.4% hits; AID 628;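 active = calcium fluorescence response, raw or row-and-column corrected B-score, differing from the plate sample mean either way at a set confidence level, mostly lower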
PLAP activator: human PLAP activation; purified PLAP enzyme, luminescent substrate read-out; stronger effect = higher value; activation fold at 20 µM; 96,000 compounds, 1.2% hits; AID 696; in the data active = activation fold above about 2
Cav32 inh: blocks human Cav3.2 T-type calcium channel | B-score at 10 µM | Cav3.2-expressing cells, Fluo-4 calcium fluorescence FDSS; stronger effect = lower value | 100,000 compounds, 4% hits | O95180 | AID 449739;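 active = single-dose well whose peak fluorescence ratio is a statistical outlier from its plate by either plate-standardised score or position-corrected B-score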
M1 antag confirm: confirmation of rat M1 muscarinic receptor antagonists; shares compounds with M1 antag; CHO-M1 cells, Fluo-4 calcium, ACh EC80 antagonism; stronger effect = lower value; calcium response (max-min fluorescence) at 10 µM; 1,700 compounds, 43% hits;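 active = calcium response below the same-plate mean of wells given acetylcholine alone at its 80%-effect dose, minus 3 SD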;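 note: raw fluorescence intensity difference in arbitrary instrument units and not normalized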
mGluR4 antag: mGluR4 (human) activity, M1 antagonist secondary assay. shares compounds with M1 antag. CHO-mGluR4 calcium flux, Fluo-4 fluorescence, glutamate EC80; stronger effect = lower value. fluorescence response (max-min) at 10 µM. 1,700 compounds, 0.9% hits;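 active = fluorescence response below the plate's average for near-maximal glutamate wells, less 3 SD of those wells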;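 note: raw unnormalized fluorescence span taken in the window right after glutamate addition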
An asterisk follows results filed as active; x = no result shown.

SMILES	M1 ag	M1 antag	PLAP activator	Cav32 inh	M1 antag confirm	mGluR4 antag
O=C1NC(c2cccs2)Nc2sc3c(c21)CCCC3 (stereo not drawn)	-0.749	0.118	1.1	-0.481	x	x
COc1ccc(CCn2c(=N)c(C(=O)NCc3ccco3)cc3c(=O)n4ccccc4nc32)cc1OC	1.02	-0.989	x	x	x	x
Cc1onc(-c2ccccc2Cl)c1C(=O)N1CCCc2ccccc21	-0.0788	-0.827	0.9	-1.18	x	x
Cc1cccc(C)c1Nc1nc2ccccc2o1	-1.03	-0.311	1	-0.719	x	x
Nc1ncnc2nc(SCCN3CCCCC3)[nH]c12	-0.299	-2.78*	1	x	680	237
CCN(CC)c1ccc2c(Cl)cc(=O)oc2c1	x	x	1.2	-0.436	x	x
CCN(CC)CCCNC(=O)C1c2ccccc2Oc2ccccc21	0.0497	-6.85*	1.4	1.66	192*	255
COCCSc1nc2sc3c(c2c(=O)n1-c1ccccc1)CCN(C)C3	-0.839	-2.96*	1.6	1.48	519	231
COC(=O)c1[nH]c2ccccc2c1NC(=O)CN1CCC(C(N)=O)(N2CCCCC2)CC1	1.31	-2.55*	1.2	1.14	550	191
CN1CCCCc2c1nc1c(c2N)CCCC1	-0.718	-2.47*	0.9	0.596	509	264
CCOc1ccc(S(=O)(=O)Nc2cc(Cl)ccc2O)cc1	-0.0585	-3.06*	1.8	-2.57	457*	225
CCCCN(CCCC)S(=O)(=O)c1ccc(C(=O)Nc2nnc(COC)o2)cc1	-0.25	0.0234	1.2	-0.707	x	x
CC(Sc1nc(-c2ccccc2)nc2c1COC(C)(C)C2)C(=O)N1CCOCC1 (stereo not drawn)	x	x	1.5	1.16	x	x
CN1CCN(c2ccc(Cl)cc2NS(=O)(=O)c2ccccc2Cl)CC1	-1.15	-3.65*	1.3	0.518	345*	261
CCNC(=O)COc1cccc2ccccc12	x	x	0.9	-0.186	x	x
Fc1ccccc1N1CC(c2ccccc2)C(c2cccs2)=N1 (stereo not drawn)	x	x	1	-1.74	x	x
O=C(NC1CCCCC1)C1CCN(C(=O)NCc2ccccc2)CC1	-0.213	-1.39*	1	0.422	671	215
CCc1nnc(NC(=O)CSc2nnc(-c3cc4ccccc4cc3O)n2CC)s1	2.15	-1.02	1.8	-1.73	x	x
CCC(Sc1ncnc2c1nnn2-c1ccc(F)cc1)C(=O)OC (stereo not drawn)	-0.127	-2.77*	1	-0.00747	640	243
O=C(N1CCOCC1)N1c2ccccc2Sc2ccccc21	x	x	1.3	-1.18	x	x
Cc1ccc(NC(=O)CN(Cc2ccccc2)S(C)(=O)=O)cc1C	x	x	0.9	-1.27	x	x
NC(=O)CN1CCN(C(=O)Nc2ccccc2)CC1	0.561	0.254	0.9	-0.375	x	x
COCCOC(=O)C1=C(C)NC2=C(C(=O)CCC2)C1c1ccc(N(C)C)cc1 (stereo not drawn)	1.51	-0.0455	1.5	0.97	x	x
CCOC(=O)COc1cc2c3c(c(=O)oc2cc1C)CCCC3	1.53	-17.2*	0.8	0.996	119*	271
Cc1ccc(C(=O)C2CCN(CC(=O)NC3CCCCC3)CC2)cc1	-1.28	-4.63*	1.6	-0.14	545*	222
SMILES	M1 ag	M1 antag	PLAP activator	Cav32 inh	M1 antag confirm	mGluR4 antag
COc1cc(NC(=O)c2cccs2)ccc1NC(=O)c1ccco1	1.67	-2.8*	0.8	0.852	628	272
CCc1ccc(CNc2ccc3c(c2)ncn3C)cc1	-0.286	-2.7*	1.1	1.01	627	248
C=CCOc1nc(N2CCCC2)nc(N2CCCC2)n1	0.0534	0.193	1	-0.147	x	x
Fc1cccc(Cl)c1CNCc1ccccc1Cl	x	x	0.7	0.959	x	x
Cc1sc2nc(C(C)Nc3ccccc3N3CCOCC3)[nH]c(=O)c2c1C (stereo not drawn)	-0.409	-0.0373	1.2	-2.37	x	x
O=C1CC(N2CCN(Cc3ccc4c(c3)OCO4)CC2)C(=O)N1CCc1ccccc1 (stereo not drawn)	-2.47	-1.24*	1.7	0.274	482	220
O=[N+]([O-])c1ccc(Sc2n[nH]c(-c3ccc(Cl)cc3Cl)n2)nc1	x	x	0.9	-2.56	x	x
CC(=O)Nc1ccccc1O	0.715	0.671	x	0.399	x	x
CCCn1nnc(NC(=O)c2cc3ccccc3o2)n1	-0.62	-0.0347	0.7	0.826	x	x
COc1cc(CN2CCN(S(=O)(=O)c3ccc(NC(C)=O)cc3)CC2)cc(OC)c1O	0.176	-1.33	1.7	1.51	x	x
O=C(/C=C/Nc1ccccc1)c1ccccc1	x	x	0.8	x	x	x
O=S1(=O)N=C(N2CCc3ccccc3C2)c2ccccc21	0.521	-2.15*	0.9	1.59	600*	191
Cc1cc(N2CCN(C/C=C/c3ccccc3)CC2)n2ncnc2n1	-0.321	-1.57*	1.7	0.906	525	231
CCCCC(c1nnnn1Cc1ccco1)N1CCN(c2nc3ccccc3s2)CC1 (stereo not drawn)	-0.613	-3.31*	1.6	-4.28	587	227
Cc1ccc(S(=O)(=O)N(CC(=O)N2CCC(C(N)=O)CC2)c2cccc(C(F)(F)F)c2)cc1	-0.304	-7.27*	1	0.332	624	217
Cc1ccc(Cn2c(SCCN3CCCCC3)nc3c2c(=O)n(C)c(=O)n3C)cc1	-2.02	-3.9*	1.6	0.714	267*	247
CN1C(=O)c2c(sc3c2CCCC3)NC1c1ccccc1O (stereo not drawn)	-0.461	-2.68*	1.7	-0.187	554	205
CC(=O)Nc1ccc(NS(=O)(=O)c2cn(C)c(=O)n(C)c2=O)cc1	0.0109	0.88	1.1	1.42	x	x
CCOC(=O)c1c(C)oc2c1cc(O)c1ccccc12	0.591	0.111	1	0.481	x	x
Cn1c(-c2ccc3c(c2)OCO3)cnc1NCc1cccc(Cl)c1	-1.2	-16.6*	0.8	-4.77*	109*	221
CCOC(=O)Nc1ccc2c(c1)N(C(=O)OCCN(C)C)c1ccccc1CC2	3.39	-3.31*	1.6	1.88	294*	220
CCN(CC)C(=O)CSc1nc(N)c(C#N)c(-c2cccs2)c1C#N	x	x	x	-0.0335	x	x
Nc1nc(SCCN2C(=O)c3ccccc3C2=O)n[nH]1	x	x	1.5	1.87	x	x
CC1CN(C(=O)COc2ncnc3ccccc23)CC(C)O1 (stereo not drawn)	x	x	1	-0.158	x	x
CNC(=O)C1C(=S)NC(N)=C(C#N)C1c1ccccc1 (stereo not drawn)	x	x	0.9	0.522	x	x
Cc1cc(-c2cccc([N+](=O)[O-])c2)nc2ccc3ccccc3c12	x	x	1.1	-0.0743	x	x
CCC(=O)N1CCN(c2ccccc2NC(=O)COc2cccc(C)c2)CC1	2.56	-0.601	1.5	-2.2	x	x
S=C(NCc1ccco1)N1CCN(C(c2ccccc2)c2ccccc2)CC1	x	x	1.1	-1.14	x	x
COc1ccccc1CN(C(=O)c1ccco1)C(C(=O)NC1CCCC1)c1ccncc1 (stereo not drawn)	-0.512	-0.222	1.3	0.315	x	x
